Compound activity: PubChem, National Center for Advancing Translational Sciences (NCATS)
JMJD2E inh – inhibitors of human JMJD2E histone demethylase | B2RXH2 | JMJD2E catalytic domain, FDH-coupled NADH fluorescence (FDH is formaldehyde dehydrogenase) | Potency, µM (doses to about 57.1 µM), inactives show top-dose activity change, negative = inhibition, most hits filed as inhibitors | hit rate 1.6% among 230,000; active = well fitted inhibition curve with a large enough effect, not every such curve was filed as active; inconclusive = small, poorly fitted or top-dose-only effect, or another doubt; inactive = no such curve, though single readings can be large or run the other way;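 also: 0% = wells with enzyme and -100% = buffer wells without enzyme; nearly all actives have a fitted effect of over 50% in size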
APE1 inh – blocks human APE1 abasic DNA cleavage. P27695. recombinant APE1, TAMRA/BHQ-2 abasic DNA cleavage fluorescence. Potency, µM (series often up to 65.8 µM), for the others: at the highest dose activity change, negative = inhibition, hits mostly inhibitors. hit rate 0.35% among 350,000;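 also: plate controls were vehicle for no effect and reference inhibitor for full effect; nearly all actives have a fitted effect of over 55% in size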
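Kinetic fluorescence read (525 ex/598 em nm, three reads 60 s apart) of AP-site incision; signal = third minus first read. Enzyme 0.75 nM, dual-labelled THF duplex 50 nM, compound preincubation 15 min RT.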
BLM helicase inh – Bloom syndrome helicase (human) inhibition | P54132 | recombinant BLM DNA unwinding, fluorescence dequenching | Potency, µM (titrated, usually from 56.1 µM), for inactives: at the top dose activity change, negative = inhibition, actives largely listed as inhibitors | hit rate 0.2% among 350,000 | AID 2528;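 also: plate controls were vehicle for no effect and no enzyme for full effect; nearly all actives have a fitted effect of over 35% in size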
L3MBTL1 block – inhibitors of human L3MBTL1. Q9Y468. AlphaScreen L3MBTL1–H3K9me1 peptide binding. Potency, µM (series often up to 57.1 µM), without a hit: at the top dose activity, negative = inhibition, usual class: inhibitors. hit rate 0.66% among 230,000. AID 485360; also: nearly all actives have a fitted effect of over 60% in size
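Read-out is AlphaScreen signal from streptavidin donor and nickel chelate acceptor beads (10 ug/mL final each) bridging L3MBTL1 (50 nM) and biotinylated K9-monomethylated H3(1-15) peptide (75 nM), after 30 min compound exposure at room temperature.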
RECQ1 inh – blocks DNA unwinding by human RECQ1. P46063. RECQ1 DNA unwinding, red fluorescence kinetic read. Potency, µM (doses to about 57.3 µM), without a hit: at the highest dose activity, negative = inhibition, hits mostly inhibitors. hit rate 0.54% among 240,000. AID 2549;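 also: plate controls were vehicle for no effect and no enzyme for full effect; nearly all actives have a fitted effect of over 30% in size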
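50 nM RECQ1T1 preincubated 15 min with compound in Tris pH 8.0 buffer with MgCl2, DTT, Tween-20 and 2.5 ug/ml poly(dI-dC); started with 200 nM TAMRA/BHQ-2 forked duplex and 2 mM ATP. Unwinding read as fluorescence (525/598 nm), two reads 2 h apart.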
GoLoco inh red – inhibitors of human Gai1-RGS12 GoLoco interaction (red fluorophore); P63096; Gai1:RGS12 GoLoco peptide FP, rhodamine, 10 min; Potency, µM (highest dose often 61.6 µM), without a hit: top-dose activity, negative = inhibition, usual class: inhibitors; hit rate 0.44% among 230,000; active = well fitted inhibition curve with a large enough effect, not every such curve was filed as active; inactive = no such curve, though single readings can be large or run the other way; also: nearly all actives have a fitted effect of over 30% in size
Numbers without * were called inactive; i = inactive; ? = inconclusive; . = not tested or not shown; ! = repeats disagree; [ ] = dose if it differs, or a comment. Shown is part of a subset that was picked to be rich in hits. Unless noted, calls follow the shape of the dose curve; as a rule, active = well fitted curve in the direction sought with a large enough effect; inconclusive = small, poorly fitted or top-dose-only effect, or another doubt; inactive = no such curve, though single readings can be large; an effect the other way counts as inactive or inconclusive. Unless noted, % is scaled to controls: 0 for no effect and ±100 for the full control effect; potency is read from the fitted curve at half-maximal effect.

SMILES	JMJD2E inh	APE1 inh	BLM helicase inh	L3MBTL1 block	RECQ1 inh	GoLoco inh red
CCN(CCCc1ccccc1)CCCc1ccccc1	8.9µM*	-7%	-2%	9%	-12%	28µM*!
O=C(c1cccc(F)c1)N1CCC[C@@]2(CCN(C(c3ccccc3)c3ccccc3)C2)C1	.	4%	-11%	.	-7%	46%
COc1cccc(-c2csc(N3CCC(C(N)=O)CC3)n2)c1	.	19%	.	.	.	.
Cc1ccc(-n2c(Cl)c(Cl)nc(Cl)c2=O)cc1	-22%	-6%	-5%	0%	-10%	2µM*
O=C(CCN1C(=O)/C(=C/c2ccco2)SC1=S)Nc1ccc(O)cc1C(=O)O	.	-5%	29%	.	.	.
C#CCCCO/N=C1/[C@H]2O[C@@H]2[C@@H](O)[C@H]2[C@H]1CCn1c(=O)n([C@@H](CC)c3ccccc3)c(=O)n12	.	-9%[12.4 µM]	-2%[12.4 µM]	.	-1%[11.5 µM]	.
COCCNc1nc(-c2ccccc2)nc2ccccc12	-9%	-3%	-7%	0%	-1%	6%
COc1cccc(OC(=O)CSc2nnc(-c3ccccc3OC)o2)c1	.	.	-1%	.	.	.
O=C(Nc1cccnc1Cl)c1ccc(=O)oc1	?	32µM*	55%	?	?	3%
Cc1cc(C)c2c(=O)n(CC(=O)NCCCN3CCOCC3)sc2n1	?	1%	1%	6%	-9%	32µM*
COc1ccccc1N(Cc1cc2cccc(C)c2[nH]c1=O)C(=O)c1cccc(Cl)c1	.	.	-9%	.	.	.
O=C(CSc1nc2c(cnn2-c2ccccc2)c(=O)[nH]1)N1N=C(c2cccs2)CC1c1ccc(F)cc1 (stereo not drawn)	4µM*	?	1%	6%	i	6%
CCN(c1ccc(NC(=O)COC(=O)c2cccs2)cc1)C(C)C	-1%	1%	-5%	.	-6%	-19%
COc1cc([C@@H]2c3cc4c(cc3[C@@H](O[C@@H]3O[C@H]5CO[C@@H](C)O[C@@H]5[C@@H](O)[C@H]3O)[C@@H]3COC(=O)[C@@H]23)OCO4)cc(OC)c1O	1%	-3%	-14%	.	-10%	28µM*
Cc1cccc(NC(=S)NNC(=O)c2ccccc2Br)c1	8%	1%	-2%	3%	-2%	7%
O=C(On1c(-c2ccccc2)nc2ccccc2c1=O)c1ccco1	20µM*	0%	1%	.	7%	15%
CCCOc1cccc(-c2cc(C(=O)NN)c3ccccc3n2)c1	11µM*	-1%	-1%	-11%	8%	6%
Cc1cc2c(N)cccc2nn1	?	-1%	5.6µM*	.	-3%	8.9µM*
CC1=NN2C(=N)/C(=C\c3ccc(SCc4ccccc4)o3)C(=O)N=C2S1	-17%	-4%	-13%	.	-17%	52%
CC1(C)c2ccccc2N2CC(=O)NC21/C=C/c1ccco1 (stereo not drawn)	-21%	-7%	4%	-22%	-22%	38%
COc1cc(/C=C2\SC(=S)N(C(Cc3ccccc3)C(=O)O)C2=O)ccc1O (stereo not drawn)	1%	?	-20%	-12%	25µM*	196%
O=C(COC(=O)c1ccccc1)Nc1ncc([N+](=O)[O-])s1	.	3.4µM*	.	3.5µM*	.	.
Cc1ccc(C)c(Cn2nnc(C(=O)Nc3ccc4c(c3)OCCO4)c2N)c1	.	18%	.	-8%	.	.
O=C(CN1CCN(S(=O)(=O)c2ccc(Cl)cc2)CC1)c1ccc(O)c(O)c1	.	-2%	-13%	.	.	.
Cc1cc(/C=N/Nc2ccc([N+](=O)[O-])cn2)c(C)n1-c1ccccc1	6%	1%	-11%	.	i	21%
SMILES	JMJD2E inh	APE1 inh	BLM helicase inh	L3MBTL1 block	RECQ1 inh	GoLoco inh red
CC(=O)[C@@]1(N=Nc2ccc(S(N)(=O)=O)cc2)CCOC1=O	.	.	.	.	.	-3%[14.2 µM]
CC(C)(C)C(=O)[C@H](C(c1ccccc1)N1CCOCC1)N1CCOCC1 (stereo partly drawn)	.	.	.	.	.	5%[14.2 µM]
O=C1c2c(O)cc(O)cc2OC(c2ccc(O)c(O)c2)C1O (stereo not drawn)	8.9µM*	?	-1%	.	-5%	-36%
c1ccc(-c2ccc(-c3ccccn3)nn2)nc1	?	15%	-9%	3.5µM*	0%	14%
COC(=O)c1c(NC(=O)CCCOc2cccc(C)c2)sc2c1C(C(=O)OC)CC2 (stereo not drawn)	.	.	-12%	.	.	.
COc1ccc(C(=O)Nc2cccnc2Cl)cc1OC	.	7%	-2%	2%	.	.
Oc1c(Br)cc(/C=N/n2c(-c3ccccc3)n[nH]c2=S)c(Br)c1O	.	0.42µM*	0.79µM*	0.79µM*	.	.
CC1(C)S[C@@H]2[C@H](NC(=O)C(N)c3ccccc3)C(=O)N2[C@H]1C(=O)O (stereo partly drawn)	?	13µM*	-1%[21.4 µM]	.	-24%[25.9 µM]	1%[21.6 µM]
Cc1ccccc1NC(=O)c1c(C)oc2ccc(O)c(CN3CCCCCC3)c12	.	.	4%	.	.	.
N[C@H](C(=O)O)[C@@H]1[C@@H](C(=O)O)C1(F)F	16µM*	?	2%	.	-10%	-2%
Clc1ccccc1Nc1ncnc2c1nc1n2CCCCC1	.	.	6%	.	.	.
CCN(CC)c1ccc(/C=N/NC(=S)NCc2ccc(OC)cc2)cc1	?	-5%	-5%	-18%	-12%	7%
O=C(CSc1nc2ccccc2[nH]1)N1CCCCC1	0%	-3%	-1%	.	-10%	13%
O=C(O)COc1cccc2nsnc12	20µM*	7%	-3%	-16%	-1%	-11%
O=S(=O)(Nc1nc2ccccc2nc1Nc1ccc2c(c1)OCCO2)c1cccs1	22µM*	-6%	-17%	-25%	-20%	5%
CCOC(=O)C1CCN(c2nc(N)c3c(N)nc(SCC(=O)O)cc3c2C#N)CC1	?	?	25µM*	25µM*	?	54%
CCn1c(=O)n(-c2ccc3c(c2)OCO3)c2nc(-c3ccc(C(C)C)cc3)nc(C(N)=O)c21	.	.	-5%	.	.	.
CN1C(=CC=C2C=C(I)C(=O)C(I)=C2)C(C)(C)c2ccccc21	0%	-1%	28µM*	-16%	0.63µM*	i
CN1c2ccc([N+](=O)[O-])cc2N(C)C1(C)c1ccccc1 (stereo not drawn)	.	-14%	-12%	14µM*	.	.
CC1=NC(=O)C(N=Nc2cccc(O)c2)N1c1ccccc1 (stereo not drawn)	-9%	0%	-5%	.	-2%	16µM*
Fc1ccc(F)c(C2=NNC(=Nc3ccccc3F)SC2)c1	4%	3%	-2%	-17%	-1%	17%
O=C1C2C3C=CC(CC3)C2C(=O)N1/N=C/c1ccc(O)c(O)c1 (stereo not drawn)	16µM*	-11%	-4%	-7%	-7%	-15%
O=C(N/N=C/C=C\c1ccco1)c1ccccn1	?	?	?	28µM*	?	-1%
CCCCN=C1NN=C(c2cc3ccccc3o2)CS1	25µM*	1%	2%	-17%	-2%	23%
